ChEMBL document CHEMBL1961873, “Compounds: GSK PKIS; Assays: Nanosyn kinase panel” (2012)
Where “and” joins values, the source holds several entries; their conditions need not be identical. Equal values may be shown once.

molecular target: Vascular endothelial growth factor receptor 2 (Homo sapiens) (UniProt P35968); conditions: at 0.1 µM
Sequence (P35968 whole entry): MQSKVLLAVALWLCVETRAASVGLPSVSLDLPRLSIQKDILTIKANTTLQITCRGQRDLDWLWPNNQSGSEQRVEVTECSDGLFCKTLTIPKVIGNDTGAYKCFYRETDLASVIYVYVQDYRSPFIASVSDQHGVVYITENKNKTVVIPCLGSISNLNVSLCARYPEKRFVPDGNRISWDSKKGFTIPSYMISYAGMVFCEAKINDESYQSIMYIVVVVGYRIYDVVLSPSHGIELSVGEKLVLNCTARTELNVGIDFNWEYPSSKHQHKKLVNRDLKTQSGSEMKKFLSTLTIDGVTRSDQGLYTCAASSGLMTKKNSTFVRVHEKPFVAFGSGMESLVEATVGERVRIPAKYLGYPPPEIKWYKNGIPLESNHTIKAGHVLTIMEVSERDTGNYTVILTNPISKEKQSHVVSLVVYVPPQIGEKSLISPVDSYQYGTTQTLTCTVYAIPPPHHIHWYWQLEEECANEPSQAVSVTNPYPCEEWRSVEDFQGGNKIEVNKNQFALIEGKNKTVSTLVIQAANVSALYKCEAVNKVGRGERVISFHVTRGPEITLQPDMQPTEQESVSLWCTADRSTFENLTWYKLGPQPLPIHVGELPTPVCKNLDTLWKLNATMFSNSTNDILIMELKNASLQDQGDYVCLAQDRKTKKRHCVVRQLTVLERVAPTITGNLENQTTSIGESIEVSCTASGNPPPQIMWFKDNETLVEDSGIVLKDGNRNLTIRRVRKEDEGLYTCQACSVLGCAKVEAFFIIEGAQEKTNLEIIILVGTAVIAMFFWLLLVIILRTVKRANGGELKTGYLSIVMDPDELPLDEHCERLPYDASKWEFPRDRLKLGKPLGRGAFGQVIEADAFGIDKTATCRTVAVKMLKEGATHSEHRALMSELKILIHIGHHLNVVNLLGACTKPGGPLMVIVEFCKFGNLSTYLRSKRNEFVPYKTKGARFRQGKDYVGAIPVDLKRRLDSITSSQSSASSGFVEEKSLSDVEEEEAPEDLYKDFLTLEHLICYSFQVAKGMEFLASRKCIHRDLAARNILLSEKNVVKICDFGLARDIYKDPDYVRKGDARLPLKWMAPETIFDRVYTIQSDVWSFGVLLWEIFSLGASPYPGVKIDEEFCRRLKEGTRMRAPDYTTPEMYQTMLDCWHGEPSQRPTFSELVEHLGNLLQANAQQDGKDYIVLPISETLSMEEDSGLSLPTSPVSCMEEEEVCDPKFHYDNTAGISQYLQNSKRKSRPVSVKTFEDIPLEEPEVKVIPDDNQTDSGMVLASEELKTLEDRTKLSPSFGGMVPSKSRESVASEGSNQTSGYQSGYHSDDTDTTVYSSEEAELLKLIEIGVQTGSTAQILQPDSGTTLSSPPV

SMILES | inhibition
CN1CCN(Cc2ccc(-c3cc4ncnc(Nc5ccc(OCc6cccc(F)c6)c(Cl)c5)c4s3)o2)CC1 | 7.34% and 7.83%
Cc1nnc(-c2cccc(-c3ccc(C(=O)NCC4CC4)cc3)c2)o1 | 6.85%
CCn1c(-c2nonc2N)nc2cncc(C(=O)NCCNC)c21 | 4.45%
COc1c(C(N)=O)cc(-c2ccc(Cl)cc2)cc1-c1ccc(S(N)(=O)=O)cc1 | 6.96%
COc1cc(N2CCN(C(C)C)CC2)ccc1Nc1nc(Nc2cccc3ncccc23)c2cc[nH]c2n1 | 1.96%
CS(=O)(=O)CCNCc1ccc(-c2ccc3ncnc(Nc4ccc(OCc5ccccc5)cc4)c3c2)o1 | 3.83%
Cc1c2ccc(N(C)c3ccnc(Nc4cccc(S(N)(=O)=O)c4)n3)cc2nn1C | 76.4%
N#Cc1cccc(Nc2ncc(-c3ccccc3)o2)c1 | 3.11%
FC(F)(F)CNc1nccc(-c2cnn3ncccc23)n1 | 2.14%
c1cnn2ncc(-c3ccnc(NCCCN4CCOCC4)n3)c2c1 | 5.58%
Cc1cc(O)cc(C)c1/C=C/c1cncc(C(N)=O)c1 | 4.56%
NC(=O)c1ccc2c(-c3ccnc(NCCCO)n3)c(-c3ccc(F)cc3)nn2c1 | 6.05%
Fc1cccc(COc2ccc(Nc3ncncc3C#Cc3ccccc3)cc2Cl)c1 | 5.83%
CCCNc1cccc(-n2ncc3c(N/N=C/c4ccncc4)ncnc32)c1 | 17.3%
COc1cccc(Nc2nccc(-c3cnn4ncccc34)n2)c1 | 9.69%
Cc1cc(O)cc(C)c1/C=C/c1cncc(C(=O)OC(C)(C)C)c1 | 4.17%
CS(=O)(=O)Nc1ccc(-c2ccc3c(NC(=O)C4CC4)n[nH]c3c2)cc1 | 4.26%
